Legend:
[1] = molecular target: Interleukin-1 receptor-associated kinase 1 (Homo sapiens) (UniProt P51617); details: at 1 µM
[2] = molecular target: Interleukin-1 receptor-associated kinase 1 (Homo sapiens) (UniProt P51617); details: at 10 µM
[3] = molecular target: Insulin receptor-related protein (Homo sapiens) (UniProt P14616); details: at 1 µM
[4] = molecular target: Insulin receptor-related protein (Homo sapiens) (UniProt P14616); details: at 10 µM
[5] = molecular target: T1, Interleukin-1 receptor-associated kinase 4 (Homo sapiens) (UniProt Q9NWZ3); details: at 10 µM
T1 sequence (whole entry): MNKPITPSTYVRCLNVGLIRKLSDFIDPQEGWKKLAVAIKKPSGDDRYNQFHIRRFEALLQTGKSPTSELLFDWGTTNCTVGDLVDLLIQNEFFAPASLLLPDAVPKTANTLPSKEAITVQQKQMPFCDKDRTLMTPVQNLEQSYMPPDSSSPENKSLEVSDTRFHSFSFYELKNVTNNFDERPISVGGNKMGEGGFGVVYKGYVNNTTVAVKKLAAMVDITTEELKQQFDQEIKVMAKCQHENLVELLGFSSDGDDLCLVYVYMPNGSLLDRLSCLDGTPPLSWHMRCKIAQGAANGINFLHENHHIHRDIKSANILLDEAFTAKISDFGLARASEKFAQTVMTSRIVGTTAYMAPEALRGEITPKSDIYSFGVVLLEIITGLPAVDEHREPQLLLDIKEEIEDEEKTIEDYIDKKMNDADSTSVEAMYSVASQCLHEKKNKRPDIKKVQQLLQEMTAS

[6] = molecular target: T2, Tyrosine-protein kinase JAK3 (Homo sapiens) (UniProt P52333); details: at 10 µM
T2 sequence (whole entry): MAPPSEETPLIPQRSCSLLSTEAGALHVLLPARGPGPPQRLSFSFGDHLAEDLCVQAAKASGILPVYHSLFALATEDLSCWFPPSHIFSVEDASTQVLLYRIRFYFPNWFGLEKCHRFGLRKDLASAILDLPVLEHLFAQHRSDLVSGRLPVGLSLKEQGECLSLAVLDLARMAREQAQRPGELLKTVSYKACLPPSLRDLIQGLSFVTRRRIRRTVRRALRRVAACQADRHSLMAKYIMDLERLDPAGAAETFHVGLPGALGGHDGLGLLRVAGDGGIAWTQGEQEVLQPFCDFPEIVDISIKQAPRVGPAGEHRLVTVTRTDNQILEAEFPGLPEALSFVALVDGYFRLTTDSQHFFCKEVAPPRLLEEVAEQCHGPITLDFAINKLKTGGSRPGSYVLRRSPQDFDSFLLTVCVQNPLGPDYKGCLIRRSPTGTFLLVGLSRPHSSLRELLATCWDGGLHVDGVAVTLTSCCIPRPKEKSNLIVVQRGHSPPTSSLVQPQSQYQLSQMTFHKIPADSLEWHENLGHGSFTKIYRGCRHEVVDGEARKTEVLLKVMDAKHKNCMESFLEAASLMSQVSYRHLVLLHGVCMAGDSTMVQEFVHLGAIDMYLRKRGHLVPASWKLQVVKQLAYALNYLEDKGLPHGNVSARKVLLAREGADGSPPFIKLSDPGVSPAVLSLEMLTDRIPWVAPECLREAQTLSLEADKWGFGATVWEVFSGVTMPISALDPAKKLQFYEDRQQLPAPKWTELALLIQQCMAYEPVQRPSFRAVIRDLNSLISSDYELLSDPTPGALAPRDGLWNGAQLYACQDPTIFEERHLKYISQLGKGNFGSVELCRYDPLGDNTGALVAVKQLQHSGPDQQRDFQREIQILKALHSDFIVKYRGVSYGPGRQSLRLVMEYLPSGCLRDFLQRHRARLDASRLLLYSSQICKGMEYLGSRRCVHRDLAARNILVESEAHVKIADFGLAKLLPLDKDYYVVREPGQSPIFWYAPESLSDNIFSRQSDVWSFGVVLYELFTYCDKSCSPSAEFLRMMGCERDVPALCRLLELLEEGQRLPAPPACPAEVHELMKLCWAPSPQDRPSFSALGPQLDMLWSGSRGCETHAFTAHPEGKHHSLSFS

[7] = molecular target: Mitogen-activated protein kinase 9 (Homo sapiens) (UniProt P45984); details: at 10 µM
Chain of Mitogen-activated protein kinase 9 (Homo sapiens) (P45984 whole entry, looked up): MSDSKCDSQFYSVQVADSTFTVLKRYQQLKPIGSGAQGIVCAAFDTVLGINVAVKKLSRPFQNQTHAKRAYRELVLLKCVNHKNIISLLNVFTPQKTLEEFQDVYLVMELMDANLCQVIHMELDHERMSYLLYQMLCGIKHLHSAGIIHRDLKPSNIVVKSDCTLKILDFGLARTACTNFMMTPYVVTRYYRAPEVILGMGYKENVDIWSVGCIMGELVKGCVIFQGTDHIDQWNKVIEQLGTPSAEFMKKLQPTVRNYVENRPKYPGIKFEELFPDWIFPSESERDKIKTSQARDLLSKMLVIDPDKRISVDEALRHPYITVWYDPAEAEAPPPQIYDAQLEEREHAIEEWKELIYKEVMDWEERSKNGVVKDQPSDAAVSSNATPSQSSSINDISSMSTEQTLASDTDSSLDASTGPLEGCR

[8] = molecular target: Mitogen-activated protein kinase 10 (Homo sapiens) (UniProt P53779); details: at 1 µM
Chain of Mitogen-activated protein kinase 10 (Homo sapiens) (P53779 whole entry): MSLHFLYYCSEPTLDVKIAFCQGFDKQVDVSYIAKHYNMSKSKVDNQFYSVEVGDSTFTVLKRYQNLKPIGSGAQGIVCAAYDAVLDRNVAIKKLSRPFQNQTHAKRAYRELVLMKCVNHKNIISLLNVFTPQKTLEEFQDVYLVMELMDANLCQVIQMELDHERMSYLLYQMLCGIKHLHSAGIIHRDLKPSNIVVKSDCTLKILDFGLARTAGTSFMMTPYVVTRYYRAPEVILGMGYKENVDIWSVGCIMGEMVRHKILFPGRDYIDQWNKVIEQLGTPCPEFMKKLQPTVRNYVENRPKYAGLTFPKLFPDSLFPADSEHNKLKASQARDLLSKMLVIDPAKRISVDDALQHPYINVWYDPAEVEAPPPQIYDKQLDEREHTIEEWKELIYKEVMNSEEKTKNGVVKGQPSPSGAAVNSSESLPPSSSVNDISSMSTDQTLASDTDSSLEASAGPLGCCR

[9] = molecular target: T1, Interleukin-1 receptor-associated kinase 4 (Homo sapiens); details: at 1 µM
[10] = molecular target: Tyrosine-protein kinase JAK2 (Homo sapiens) (UniProt O60674); details: at 1 µM
Chain of Tyrosine-protein kinase JAK2 (Homo sapiens) (O60674 whole entry): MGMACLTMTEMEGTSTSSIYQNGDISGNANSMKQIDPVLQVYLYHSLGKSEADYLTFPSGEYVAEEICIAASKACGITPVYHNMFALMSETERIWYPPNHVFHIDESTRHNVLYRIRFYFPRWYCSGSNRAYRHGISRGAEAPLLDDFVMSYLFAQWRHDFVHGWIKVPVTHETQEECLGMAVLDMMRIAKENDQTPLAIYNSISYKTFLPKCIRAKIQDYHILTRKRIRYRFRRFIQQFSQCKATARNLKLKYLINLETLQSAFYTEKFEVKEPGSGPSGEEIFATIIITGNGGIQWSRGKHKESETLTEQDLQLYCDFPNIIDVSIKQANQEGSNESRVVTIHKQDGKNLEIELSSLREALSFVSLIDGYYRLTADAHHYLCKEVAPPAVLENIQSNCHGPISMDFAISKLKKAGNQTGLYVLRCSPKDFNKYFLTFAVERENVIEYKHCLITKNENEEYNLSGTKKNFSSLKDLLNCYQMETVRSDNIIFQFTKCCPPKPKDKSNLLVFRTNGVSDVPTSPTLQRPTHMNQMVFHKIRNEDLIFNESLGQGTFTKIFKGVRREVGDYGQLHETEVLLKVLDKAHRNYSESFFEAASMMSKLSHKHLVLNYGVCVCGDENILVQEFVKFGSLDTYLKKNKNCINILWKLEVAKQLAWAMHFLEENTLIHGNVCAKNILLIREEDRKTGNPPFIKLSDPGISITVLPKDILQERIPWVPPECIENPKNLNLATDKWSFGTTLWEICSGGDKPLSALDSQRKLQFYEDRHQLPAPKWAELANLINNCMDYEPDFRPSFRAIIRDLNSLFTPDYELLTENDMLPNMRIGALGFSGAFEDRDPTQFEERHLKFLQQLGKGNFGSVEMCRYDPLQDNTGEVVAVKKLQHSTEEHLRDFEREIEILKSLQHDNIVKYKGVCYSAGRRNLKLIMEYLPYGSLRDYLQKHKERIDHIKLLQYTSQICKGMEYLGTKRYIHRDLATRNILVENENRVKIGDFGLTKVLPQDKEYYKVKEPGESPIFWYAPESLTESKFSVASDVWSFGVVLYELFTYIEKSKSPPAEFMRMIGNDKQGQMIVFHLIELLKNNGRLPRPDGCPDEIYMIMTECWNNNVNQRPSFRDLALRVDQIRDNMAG

[11] = molecular target: Tyrosine-protein kinase JAK2 (Homo sapiens) (UniProt O60674); details: at 10 µM
[12] = molecular target: T2, Tyrosine-protein kinase JAK3 (Homo sapiens); details: at 1 µM
[13] = molecular target: Mitogen-activated protein kinase 8 (Homo sapiens) (UniProt P45983); details: at 1 µM
Chain of Mitogen-activated protein kinase 8 (Homo sapiens) (P45983 whole entry): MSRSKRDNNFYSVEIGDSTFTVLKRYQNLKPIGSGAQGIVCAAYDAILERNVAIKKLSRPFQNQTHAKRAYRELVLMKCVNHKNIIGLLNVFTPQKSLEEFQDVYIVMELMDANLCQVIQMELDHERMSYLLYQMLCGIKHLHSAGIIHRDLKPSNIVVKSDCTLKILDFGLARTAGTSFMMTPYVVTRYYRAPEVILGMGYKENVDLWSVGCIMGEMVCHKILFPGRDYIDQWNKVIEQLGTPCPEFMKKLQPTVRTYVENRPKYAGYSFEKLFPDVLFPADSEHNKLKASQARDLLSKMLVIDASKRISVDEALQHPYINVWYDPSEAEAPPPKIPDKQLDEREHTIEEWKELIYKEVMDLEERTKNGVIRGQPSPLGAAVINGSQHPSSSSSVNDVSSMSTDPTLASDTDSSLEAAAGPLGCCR

[14] = molecular target: Mitogen-activated protein kinase 8 (Homo sapiens) (UniProt P45983); details: at 10 µM
[15] = molecular target: T3, Tyrosine-protein kinase ITK/TSK (Homo sapiens) (UniProt Q08881); details: at 10 µM
T3 sequence (whole entry): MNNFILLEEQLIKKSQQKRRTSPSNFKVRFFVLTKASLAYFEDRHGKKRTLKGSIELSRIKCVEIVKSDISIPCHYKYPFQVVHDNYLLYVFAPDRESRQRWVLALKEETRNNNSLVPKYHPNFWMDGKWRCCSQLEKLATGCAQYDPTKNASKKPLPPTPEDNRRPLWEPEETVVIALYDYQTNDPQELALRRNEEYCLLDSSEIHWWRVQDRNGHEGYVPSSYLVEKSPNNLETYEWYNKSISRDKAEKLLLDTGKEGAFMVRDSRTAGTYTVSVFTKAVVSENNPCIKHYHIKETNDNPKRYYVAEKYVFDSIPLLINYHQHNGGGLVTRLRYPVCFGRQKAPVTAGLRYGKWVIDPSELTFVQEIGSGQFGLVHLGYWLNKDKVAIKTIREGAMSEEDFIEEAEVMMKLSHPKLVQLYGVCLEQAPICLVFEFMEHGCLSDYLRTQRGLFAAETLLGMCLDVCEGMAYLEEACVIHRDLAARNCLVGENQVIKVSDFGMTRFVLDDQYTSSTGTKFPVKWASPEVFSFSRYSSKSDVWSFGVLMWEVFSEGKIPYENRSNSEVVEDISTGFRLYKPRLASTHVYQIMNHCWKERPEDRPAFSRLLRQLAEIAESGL

[16] = molecular target: T3, Tyrosine-protein kinase ITK/TSK (Homo sapiens); details: at 1 µM
[17] = molecular target: Mitogen-activated protein kinase 9 (Homo sapiens) (UniProt P45984); details: at 1 µM

Chain of Insulin receptor-related protein (Homo sapiens) (P14616 27-742 limits assumed): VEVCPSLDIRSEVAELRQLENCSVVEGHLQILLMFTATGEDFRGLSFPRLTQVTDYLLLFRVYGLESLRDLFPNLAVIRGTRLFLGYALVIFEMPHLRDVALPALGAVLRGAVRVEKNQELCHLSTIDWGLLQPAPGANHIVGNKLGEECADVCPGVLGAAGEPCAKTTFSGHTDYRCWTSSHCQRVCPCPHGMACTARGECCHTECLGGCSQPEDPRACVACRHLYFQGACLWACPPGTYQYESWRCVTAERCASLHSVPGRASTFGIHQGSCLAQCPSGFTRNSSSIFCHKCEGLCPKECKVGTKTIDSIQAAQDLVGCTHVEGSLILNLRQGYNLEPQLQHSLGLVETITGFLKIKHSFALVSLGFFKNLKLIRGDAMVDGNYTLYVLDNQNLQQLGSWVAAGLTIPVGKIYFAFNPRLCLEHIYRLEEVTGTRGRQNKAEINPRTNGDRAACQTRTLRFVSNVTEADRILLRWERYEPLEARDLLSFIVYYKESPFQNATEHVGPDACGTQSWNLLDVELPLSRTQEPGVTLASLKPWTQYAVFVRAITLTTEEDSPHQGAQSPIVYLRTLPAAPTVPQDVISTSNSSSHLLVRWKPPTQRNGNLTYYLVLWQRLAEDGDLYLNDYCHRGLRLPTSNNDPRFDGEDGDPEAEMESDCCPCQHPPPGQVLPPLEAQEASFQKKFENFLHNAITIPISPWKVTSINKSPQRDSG
Chain of Insulin receptor-related protein (Homo sapiens) (P14616 747-1297 limits assumed): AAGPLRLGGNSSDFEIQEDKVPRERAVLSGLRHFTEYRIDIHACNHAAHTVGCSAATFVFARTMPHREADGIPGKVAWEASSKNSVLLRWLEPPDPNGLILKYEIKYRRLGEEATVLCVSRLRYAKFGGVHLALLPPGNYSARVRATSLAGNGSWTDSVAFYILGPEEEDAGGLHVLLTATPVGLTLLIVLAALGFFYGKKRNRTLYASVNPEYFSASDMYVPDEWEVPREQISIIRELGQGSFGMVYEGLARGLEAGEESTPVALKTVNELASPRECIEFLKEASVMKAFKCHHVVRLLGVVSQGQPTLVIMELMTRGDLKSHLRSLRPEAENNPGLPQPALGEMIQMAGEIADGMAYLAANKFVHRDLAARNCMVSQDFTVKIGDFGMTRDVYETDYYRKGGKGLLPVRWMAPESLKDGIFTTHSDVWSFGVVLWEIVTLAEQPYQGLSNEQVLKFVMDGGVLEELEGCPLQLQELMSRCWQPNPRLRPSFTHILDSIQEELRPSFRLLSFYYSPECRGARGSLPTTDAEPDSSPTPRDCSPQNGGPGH
Chain of Interleukin-1 receptor-associated kinase 1 (Homo sapiens) (P51617 whole entry, looked up): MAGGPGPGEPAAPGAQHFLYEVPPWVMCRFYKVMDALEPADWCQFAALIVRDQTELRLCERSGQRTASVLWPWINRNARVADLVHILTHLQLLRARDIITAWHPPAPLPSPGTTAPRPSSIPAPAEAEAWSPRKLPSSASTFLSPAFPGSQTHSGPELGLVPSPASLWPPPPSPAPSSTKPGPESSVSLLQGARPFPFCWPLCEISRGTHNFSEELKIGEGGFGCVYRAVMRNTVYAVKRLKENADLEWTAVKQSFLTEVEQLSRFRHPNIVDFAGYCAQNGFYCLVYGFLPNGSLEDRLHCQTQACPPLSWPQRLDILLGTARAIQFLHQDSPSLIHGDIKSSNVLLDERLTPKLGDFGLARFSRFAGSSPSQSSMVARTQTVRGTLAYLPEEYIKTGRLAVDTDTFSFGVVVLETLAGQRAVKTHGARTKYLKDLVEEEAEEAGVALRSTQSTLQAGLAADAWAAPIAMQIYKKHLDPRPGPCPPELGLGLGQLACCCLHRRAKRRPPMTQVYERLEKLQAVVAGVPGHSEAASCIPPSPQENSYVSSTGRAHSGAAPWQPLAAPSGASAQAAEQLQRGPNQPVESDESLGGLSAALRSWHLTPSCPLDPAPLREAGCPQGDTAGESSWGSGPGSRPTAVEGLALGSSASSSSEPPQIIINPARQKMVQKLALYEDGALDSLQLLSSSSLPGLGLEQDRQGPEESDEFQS

Row | SMILES | residual activity [1] [%] | residual activity [2] [%] | residual activity [3] [%] | residual activity [4] [%] | residual activity [5] [%] | residual activity [6] [%] | residual activity [7] [%] | residual activity [8] [%] | residual activity [9] [%] | residual activity [10] [%] | residual activity [11] [%] | residual activity [12] [%] | residual activity [13] [%] | residual activity [14] [%] | residual activity [15] [%] | residual activity [16] [%] | residual activity [17] [%]
1 | NC(=O)c1cccc(-c2cc(Nc3ccc(OC(F)(F)F)cc3)ncn2)c1 | 95 | 93 | 139 | 98 | – | – | – | – | – | – | – | – | – | – | – | – | –
2 | O=C1Nc2ccccc2/C1=C\c1c(Cl)[nH]c2ccccc12 | – | – | – | – | 69 | 85 | 76 | 83 | – | – | – | – | – | – | – | – | –
3 | O=C(c1ccccc1)c1ccc(N2CCOCC2)cc1O | – | 89 | 131 | 75 | 93 | 82 | – | 83 | 117 | 92 | 99 | 91 | 116 | – | – | – | –
4 | NC(=O)c1ccc(-c2nc(-c3ccc4c(c3)OCCO4)c(-c3ccccn3)[nH]2)cc1 | – | – | 124 | – | 97 | – | – | – | – | – | – | – | 117 | 87 | – | – | –
5 | CC(C)(C)c1nc2c3ccc(F)cc3c3c(=O)[nH]ccc3c2[nH]1 | 55 | 62 | 101 | 52 | 53 | 1 | – | -2 | 61 | -1 | 1 | 1 | 32 | 9 | 66 | – | –
6 | Oc1cccc(-c2nc(N3CCOCC3)c3oc4ncccc4c3n2)c1 | – | – | 128 | 84 | – | – | – | 91 | – | – | – | – | – | 77 | – | – | –
7 | COc1cc2ncnc(Nc3cccc(Cl)c3)c2cc1OC | 84 | 35 | 105 | 102 | 5 | 118 | – | 73 | 64 | 123 | 86 | 109 | 112 | 122 | 105 | 100 | –
8 | Nc1nc(Nc2ccc(S(N)(=O)=O)cc2)nn1C(=O)c1c(F)cccc1F | – | 43 | 112 | 57 | 37 | 1 | 48 | 51 | 96 | 11 | 0 | 7 | – | – | 40 | – | 102
9 | Nc1nccc(-c2c(-c3ccc(F)cc3)ncn2C2CCNCC2)n1 | – | – | 140 | – | – | 118 | – | 69 | – | – | – | 120 | – | – | – | – | –
10 | Nc1ncnc2c1cnn2-c1ccccc1 | 93 | 84 | 135 | 93 | 84 | – | 95 | 78 | – | 126 | 93 | – | – | – | 97 | 102 | –
11 | Nc1n[nH]c2nc3ccccc3nc12 | 98 | 98 | 122 | 86 | 67 | – | 84 | 80 | 93 | 98 | 91 | – | – | – | – | – | 100
12 | COc1cc2c(cc1OC)-c1n[nH]c(Nc3cccc(F)c3)c1C2 | 73 | 68 | 99 | – | 34 | 114 | 69 | 53 | 76 | – | 108 | – | – | – | 41 | – | 101
13 | O=C1NC(=O)C(c2cn(CCCn3ccnc3)c3ccccc23)=C1Nc1ccccc1 | 81 | 76 | 135 | 65 | 32 | 2 | 80 | – | 45 | 103 | 39 | 15 | 109 | 79 | – | – | 110
14 | Cn1c2ccccc2c2c3c(c4c5ccccc5n(CCC#N)c4c21)CNC3=O | 47 | 44 | 69 | 53 | 4 | 2 | 73 | 7 | -1 | 4 | 3 | 1 | – | 31 | 4 | 4 | –
15 | CCN1/C(=C/C(C)=O)Sc2ccc(OC)cc21 | – | – | – | – | – | – | – | 65 | – | – | – | – | – | – | – | – | –
16 | O=C(c1cc2cc(O)ccc2[nH]1)c1cc2cc(O)ccc2[nH]1 | 65 | 23 | – | 55 | 20 | 17 | – | 51 | 50 | – | – | 64 | – | – | 16 | 64 | –
17 | c1ccc(-c2cnc(Nc3ccc(OCCN4CCCC4)cc3)s2)cc1 | – | 42 | 135 | 65 | 80 | – | – | 80 | 124 | 111 | 105 | – | 112 | 70 | 30 | 81 | –
18 | COc1cc2nccc(Oc3ccc(NC(=O)Nc4cc(C)on4)c(Cl)c3)c2cc1OC | 82 | – | 102 | 29 | – | 48 | – | – | – | – | – | 100 | 120 | 109 | – | – | –
19 | O=C(Nc1nc2ccccc2n1CCN1CCOCC1)c1cccc([N+](=O)[O-])c1 | 11 | 16 | – | – | 15 | 69 | – | – | 13 | 24 | 40 | 85 | – | – | 52 | 74 | –

— ChEMBL document CHEMBL2218924, “A broad activity screen in support of a chemogenomic map for kinase signalling research and drug discovery” (Biochem J, 2013)
